Results filed as inconclusive are left out. Active and inactive are the calls of the source. Unless noted, the call rests on the fitted dose curve; in most records, active means well fitted curve in either direction with a large enough effect (not every such curve was filed as active); inconclusive means small, poorly fitted or top-dose-only effect, or another doubt; inactive means flat fitted curve, though single readings scatter.
What was measured:
[1] = AP1 Signaling Pathway (AID 357); conditions: ME-180 AP-1-bla reporter, EGF-induced, beta-lactamase ratio, 5 h; at 17.2 µM (top of the series) unless noted; further: on the % scale 0 is the no-effect control and ±100 the full control effect
Outline: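 AP-1-bla ME-180 cells with beta-lactamase reporter under AP-1 response element, stimulated with EC50 EGF; compounds titrated, 5 hours at 37 degrees Celsius. CCF4 read at 460/530 nm ratio; positive and negative modulators judged by AC50.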

[2] = NFAT Signaling Pathway (AID 444); conditions: Jurkat NFAT-bla M1, carbachol, beta-lactamase ratio, 5 h; at 17.2 µM (top of the series) unless noted;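 further: carbachol stimulus at about its EC50 of 1 µM final; on the % scale 0 is the no-effect control and ±100 the full control effect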
Outline: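 Jurkat cells with NFAT-driven β-lactamase reporter and co-expressed M1 receptor, stimulated with carbachol (final 1 uM, ~EC50), compound titration, 5 h at 37 °C. CCF4 loaded 1 h at RT; 460/530 nm ratio gave %activity and AC50.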

[3] = Stat Signaling Pathway (AID 446);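 further: ME-180 cervical cancer cells given 40 pM IL-6 alongside compound; SIE-controlled beta-lactamase reporter measured as 460/530 nm FRET emission ratio; on the % scale 0 is the no-effect control and ±100 the full control effect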
Outline: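 Reporter line: ME-180 cervical carcinoma, SIE-beta-lactamase. Treatment: compound with 40 pM IL-6, 5 hrs, 37 C, in low-serum OPTI-MEM with 10 mM HEPES pH 7.3. Detection: 460/530 nm fluorescence.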

[4] = molecular target: Glucocorticoid receptor (Homo sapiens) (UniProt P04150); test: GR-GFP Redistribution (AID 450;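 active means compounds whose dose series gives a full or clear partial fitted curve of increased nuclear translocation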; further: potency means the concentration at half of the fitted maximal effect); conditions: U2OS GR-GFP nuclear translocation, laser cytometry, 2 h
Chain of Glucocorticoid receptor (Homo sapiens) (P04150 whole entry, looked up): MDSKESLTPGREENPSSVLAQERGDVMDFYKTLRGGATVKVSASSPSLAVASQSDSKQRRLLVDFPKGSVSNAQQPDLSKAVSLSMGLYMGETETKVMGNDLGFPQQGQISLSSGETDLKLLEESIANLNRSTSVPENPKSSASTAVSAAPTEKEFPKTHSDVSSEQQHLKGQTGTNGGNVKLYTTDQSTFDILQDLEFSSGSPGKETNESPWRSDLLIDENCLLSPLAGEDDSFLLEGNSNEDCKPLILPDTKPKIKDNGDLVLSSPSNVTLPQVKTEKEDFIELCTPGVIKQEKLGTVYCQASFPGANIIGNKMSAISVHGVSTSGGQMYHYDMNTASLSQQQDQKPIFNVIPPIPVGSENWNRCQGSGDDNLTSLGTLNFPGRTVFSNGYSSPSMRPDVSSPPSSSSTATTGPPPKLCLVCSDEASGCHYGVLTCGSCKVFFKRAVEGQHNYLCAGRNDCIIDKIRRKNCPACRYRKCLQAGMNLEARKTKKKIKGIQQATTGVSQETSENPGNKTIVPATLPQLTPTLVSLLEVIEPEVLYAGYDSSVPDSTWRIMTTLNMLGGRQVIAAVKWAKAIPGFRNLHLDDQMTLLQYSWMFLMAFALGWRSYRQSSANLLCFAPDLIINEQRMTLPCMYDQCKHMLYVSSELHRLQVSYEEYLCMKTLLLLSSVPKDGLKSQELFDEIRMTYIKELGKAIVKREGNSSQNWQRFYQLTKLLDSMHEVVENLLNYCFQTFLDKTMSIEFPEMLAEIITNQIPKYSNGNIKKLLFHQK

COc1ccc(C(=O)CC2C(=O)N(C)C(=O)N(C)C2=O)cc1
inactive: activity change, negative = inhibition [1] 8.4% | activity change, negative = inhibition [2] -29.5% | outcome [3] | Potency [4] > 20.6 µM

COc1ccc(Cn2c(O)c(C=NCCN3CCOCC3)c(=O)[nH]c2=O)cc1
inactive: activity change, negative = inhibition [1] -6.69% | activity change, negative = inhibition [2] -3.63% | outcome [3] | Potency [4] > 20.6 µM

Source: PubChem BioAssay (NCATS)
